In all, about 5,800 sequences were measured (“enrichment r”: median about 0.68, highest 2% from about 11 on). Not all results are given here.
B1: ENSG00000168297:stop:overlap|stop_codon|ENSG00000168297|stop_codon|NA|stop_codon (ssRNA)
RNA: GGGAGUUCUACAGUCCGACGAUCCUGGGGCCAGCUCACCUCUCACGUCCCCGUCAUCGCCAACUCCACCCUCUACAUCAGGUUAGUGAUGGAGUAAAGUGACAUGCCACCUUCCUGUCCGCCAACAGGAGGAGCGGGCUGUGCCAACAGAGGAUUGAGCAUCA
B2: chr22:40826605:40826706:-|CDS|ENSG00000100380|unk|total|mutant (ssRNA)
RNA: GGGAGUUCUACAGUCCGACGAUCCACCAAAUUACAGGUCUAAAUAAGAGAUGGAAUUCCGGAUAAUAAACUUACUGACCCAGCCGGACACUUUUUAAAUACUAAUGAACCCUUUCUUUUCAGGAUCCAGAAGUUAUGGUGGCUCAACAGAGGAUUGAGCAUCA
B3: ENSG00000143373:stop:overlap|stop_codon|ENSG00000143373|stop_codon|NA|stop_codon (ssRNA)
RNA: GGGAGUUCUACAGUCCGACGAUCACUUCCGCACGCAUGGCAUGGCGUUCAUCAGGGCUCGGCAGGGGGCUGUUGGGGACAACUAGUCUCCAAGGCCUGGGACUGACCAGCCCCUUCCUCUUGGAGCCUGGUUUUCCCUACUGCCAACAGAGGAUUGAGCAUCA
B4: ENSG00000136451:be:win_2201|3pUTR|ENSG00000136451|bound_else_gene|NA|bound_elsewhere_windowed (ssRNA)
RNA: GGGAGUUCUACAGUCCGACGAUCAUUGUGACCUGAUAUUUGGAGAUGUAAAUAUUGCUCAGCAUAUUAAUCCCGAUGGAAUAUAGCAUUGUAGUUGACUUUUUAAAAAAAAAAAAAAUUUAAAAAAAAUCUACAAAUUGUGUUCAACAGAGGAUUGAGCAUCA
B5: chr3:11298707:11298833:+|CDS|ENSG00000197548|unk|total|mutant (ssRNA)
RNA: GGGAGUUCUACAGUCCGACGAUCAUAAUGGCGGCAGCUACGGGGGAUCCUGGACUCUCUAAACUGCAGUUUGCCCCUUUCCGCCGUGCCUUGGAUGUUGGGUUUUGGCAUGAGUUGACCCAGAAGAAGCUGAACGAGUAUCGGCAACAGAGGAUUGAGCAUCA
B6: chrX:15345595:15346132:-|three_prime_utr|ENSG00000165197|control|control|control (ssRNA)
RNA: GGGAGUUCUACAGUCCGACGAUCCAGACCAACCUUCCAUUCACACCAGCUAAGGAGUCCCUGGUUCAUUGAUGGAUGUCUUCUAGCUGCAGAUGCCUCUGCGCACCAAGGAAUGGAGAGGAGGGGACCCAUGUAAUCCUUUUGCAACAGAGGAUUGAGCAUCA
B7: chrX:65741840:65741941:+|3pUTR|ENSG00000147065|msi1|FALSE|unique (ssRNA)
RNA: GGGAGUUCUACAGUCCGACGAUCAAAUUGUUUUUGGAGGGGUUUAUGCUCAAUCCAUGUUCUAUUUCAGUGCCAAUAAAAUUUAGGAAGACUUCACAGUGACUCAAUCGUUCUUUGUGGUAUGAGUGGGUAGCUGUAAGAUAUCAACAGAGGAUUGAGCAUCA
B8: chr10:72011937:72012038:+|3pUTR|ENSG00000122863|msi1|total|mutant (ssRNA)
RNA: GGGAGUUCUACAGUCCGACGAUCCAUACACCGCAGGUGGUCACCGAGUUAUUUUCCAAAAGCUGAGGAACAUAAAGCAAAUUCCGGCUUUUGUCCUUCUGCAAUACAUGCACUUGAAAAUAAACAGAAAAGAGAUGUUUAAUACAACAGAGGAUUGAGCAUCA
B9: chr17:50110931:50111032:+|3pUTR|ENSG00000005882|unk|total|mutant (ssRNA)
RNA: GGGAGUUCUACAGUCCGACGAUCUGUGCCCAGACAUGUGUGCUCAGGGUGGCUUUCUCCCCCGGACCUUCUGUGUAUACCGUCCGUUUUAUAACCCUGAAUGCCCCCACCCUUCCCCUAAGCACACAGGGGUUAAAGCUGUGUCAACAGAGGAUUGAGCAUCA
B10: chr6:132588675:132589686:-|CDS|ENSG00000135569|control|control|control (ssRNA)
RNA: GGGAGUUCUACAGUCCGACGAUCUGCCAAGACCCUGGGCAUUGCUGUGGGCAUAUACCUCUUGUGCUGGCUGCCCUUCACCAUAGACACGAUGGUCGACAGCCUCCUUCACUUUAUCACACCCCCACUGGUCUUUGACAUCUUCAACAGAGGAUUGAGCAUCA
B11: chr2:1632407:1632508:-|3pUTR|ENSG00000130508|msi1|total|mutant (ssRNA)
RNA: GGGAGUUCUACAGUCCGACGAUCUUGGUAAGUGAUUGAUAAAAAUUGGUUGGUGUUUCAUGACAUGUGGACUUCUUUUGAAACCGCAAGUCAAAUGCCGUGACCAAAUUGUGGAAGAGAUUUCUGUCAAACCGGAAAUGUGUACAACAGAGGAUUGAGCAUCA
B12: ENSG00000198589:be:win_3901|CDS|ENSG00000198589|bound_else_gene|NA|bound_elsewhere_windowed (ssRNA)
RNA: GGGAGUUCUACAGUCCGACGAUCUCUACUGUGUUUCGUAUUCCUGAGUUCAACUGGUCUCAGAUGCAUCAACGUUUGCUCACUGAUCUAUUAUUUUCAAUAGAAACAGAUAUACAGAUGUGGAGAAGCCAUUCAACAAAGACACAACAGAGGAUUGAGCAUCA
B13: chr6:21593967:21594078:+|5pUTR|ENSG00000124766|unk|FALSE|bound_elsewhere (ssRNA)
RNA: GGGAGUUCUACAGUCCGACGAUCUUAGUGCCGAUUCCGCCCACAGAGAGUCCUGGAGCCACAGUCUUUUUUGCUUUGCAUUGUAGGAGAGGGACUAAGUGCUAGAGACUAUGUCGCUUUCCUGAGCUACCGAGAGCGCUCGUGCAACAGAGGAUUGAGCAUCA
B14: chr9:88477803:88477904:+|3pUTR|ENSG00000106723|msi1|FALSE|bound_elsewhere (ssRNA)
RNA: GGGAGUUCUACAGUCCGACGAUCGACAAUACAAGACAUGAAUCUAUGUAUAAAAUUUAUCGGCCUUUCUCAUUUACCUGCUCUAGUAUUAUUGUAUUGUGUGUGCGUGCGUGUGUGAUGUCAGGCUGCCACGUAAAACUUCAGCAACAGAGGAUUGAGCAUCA
B15: chr17:68278117:68278284:-|CDS|ENSG00000108932|unk|FALSE|unique (ssRNA)
RNA: GGGAGUUCUACAGUCCGACGAUCGCUUUGUUCCAAAGCCAAUGUGUAUACUGAAGUGCCUGAUGGAGGAUGGGGCUGGGCGGUAGCUGUUUCAUUUUUCUUCGUUGAAGUCUUCACCUACGGCAUCAUCAAGACAUUUGGUGUCAACAGAGGAUUGAGCAUCA
B16: ENSG00000112146:stop:overlap|stop_codon|ENSG00000112146|stop_codon|NA|stop_codon (ssRNA)
RNA: GGGAGUUCUACAGUCCGACGAUCACACCCCCUUGUUCUUCGCCAGAGUAAGGAGCUACACAGCUUUCUCAGAAAGGCCUCUGUAGAGCCUCAAGUCCAGUCCUCUAUCACUUUUGCAUGAAUUAAAGUAUAUAGCGCAAAAGACAACAGAGGAUUGAGCAUCA
B17: ENSG00000070961:be:win_5851|3pUTR|ENSG00000070961|bound_else_gene|NA|bound_elsewhere_windowed (ssRNA)
RNA: GGGAGUUCUACAGUCCGACGAUCAUGAAUGUAAUUACCAAAAGAUUUAGAAGUGCAUGUGCUUUGGAGGAUUUGUAUUGAGCUUUUACAGUAUUCAUUUUUCAACUCAAGGCAAUGGCUUUCUACACCAACUCUAAUCCAUAACAACAGAGGAUUGAGCAUCA
B18: ENSG00000070961:be:win_3451|CDS|ENSG00000070961|bound_else_gene|NA|bound_elsewhere_windowed (ssRNA)
RNA: GGGAGUUCUACAGUCCGACGAUCAGGAUAGAAGAUUCAGAGCCUCAUAUCCCCCUUAUUGAUGACACUGAUGCCGAAGAUGAUGCUCCUACAAAACGUAACUCCAGUCCUCCACCCUCUCCCAACAAAAAUAACAAUGCUGUUCAACAGAGGAUUGAGCAUCA
B19: chr11:61866962:61867357:+|3pUTR|ENSG00000134824|msi1|FALSE|unique (ssRNA)
RNA: GGGAGUUCUACAGUCCGACGAUCAGAUUCAGGGGAAGGGCAGGCACCAACAACUCAGAAUGGGGGCUUUCGGGGAGGGCGCCUAGUCCCCCCAGCUCUAAGCAGCCAGGAGGGACCUGCAUCUAAGCAUCUGGGUUGCCAUGGCAACAGAGGAUUGAGCAUCA
B20: chr2:32508095:32508220:+|CDS|ENSG00000115760|unk|total|mutant (ssRNA)
RNA: GGGAGUUCUACAGUCCGACGAUCAGCCGAAGCCGCUUCUGCUGUCUGCCUCCGACUACAUCGUCCACGGGAUGCCAGCACAUCCGGCCUUUCACAAAUUAAAUUAUUGGGGCUCACUGCUUUUGGUACCACCUCUUCUGCAACCAACAGAGGAUUGAGCAUCA
B21: chr14:92797766:92797867:+|CDS|ENSG00000066455|msi1|total|mutant (ssRNA)
RNA: GGGAGUUCUACAGUCCGACGAUCCAUUUUGUGCGAAGAAAAAAGUCAGAACCUGAUGAUGAGCUGCUGUUUGAUUUUCUUAACCGUUCACAGAAGGAGCCUACCGGGAGGGUGGAAAUCAGAAAGGAAAAAGGCAAGACACCUCAACAGAGGAUUGAGCAUCA
B22: chr18:70325936:70326038:+|CDS|ENSG00000170677|unk|total|mutant (ssRNA)
RNA: GGGAGUUCUACAGUCCGACGAUCAGCUUUCGCUCCCAUGGUAAAACACUUCACACCCGAAUUGAGCACUCAAAUGGCCGGUUCCGCUUUUAUGAACAGCCAGAUGUGGAAGGACAUACGUCCACCGUUGAUCUAAUUGAGCAUCAACAGAGGAUUGAGCAUCA

target: T1, UNK ZnF1-6 (called full-length) (human, UniProt Q9C0B0 30-357); test: nsRBNS (natural sequence RNA bind-n-seq); RBNS binding buffer (assumed for nsRBNS): 25 mM Tris pH 7.5, 150 mM KCl, 3 mM MgCl2, 0.01% Triton X-100, 500 ug/ml BSA, 20 U/ml SUPERase-In, 4 C; UNK is unkempt and MSI1 is Musashi-1; names of the RNAs are library labels; protein concentration not given here; high values mean tight binding
T1 sequence: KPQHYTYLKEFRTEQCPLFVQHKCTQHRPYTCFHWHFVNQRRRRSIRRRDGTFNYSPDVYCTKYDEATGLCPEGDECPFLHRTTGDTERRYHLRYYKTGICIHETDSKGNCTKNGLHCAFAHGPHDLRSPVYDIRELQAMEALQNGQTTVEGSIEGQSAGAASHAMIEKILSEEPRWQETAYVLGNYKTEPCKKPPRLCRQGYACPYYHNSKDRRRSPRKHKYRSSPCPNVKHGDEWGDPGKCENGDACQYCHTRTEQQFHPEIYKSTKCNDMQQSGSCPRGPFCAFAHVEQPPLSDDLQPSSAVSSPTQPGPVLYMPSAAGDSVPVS

Row | Binder | binding signal [enrichment R]
1 | B1 | 1.05
2 | B2 | 0.405
3 | B3 | 0.569
4 | B4 | 0.637
5 | B5 | 0.839
6 | B6 | 0.639
7 | B7 | 0.698
8 | B8 | 0.34
9 | B9 | 1.06
10 | B10 | 0.967
11 | B11 | 0.207
12 | B12 | 0.382
13 | B13 | 0.815
14 | B14 | 1.09
15 | B15 | 0.822
16 | B16 | 0.367
17 | B17 | 0.908
18 | B18 | 0.813
19 | B19 | 0.948
20 | B20 | 0.577
21 | B21 | 0.771
22 | B22 | 0.461
